Experimental data taken from PubChem BioAssay AID999 (SRMLSC, 2007).
A number with no mark means an inactive call. Calls of active or inactive are those of the source.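 The calls were made as follows: active = viability at or below 21.59%, 3 SD under the median of tested compounds; inactive = the rest.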

Test: growth suppression of PTEN-null HCT116 cells, cell-based, validation, diverse DP compound set (AID 999);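 also: 100% = median luminescence of untreated cell control wells and 0% = no signal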
Settings: CellTiter-Glo, 60 h, at 10 µM, stronger effect = lower value

| SMILES | viability |
| --- | --- |
| c1ccc2nc3ccccc3cc2c1 | 99.8% |
| C=C1OC(CO)(n2cnc3c(N)ncnc32)C(O)C1O (stereo unspecified) | 92.8% |
| Nc1c(N=Nc2ccc(-c3ccc(N=Nc4cc(S(=O)(=O)O)c5ccccc5c4N)cc3)cc2)cc(S(=O)(=O)O)c2ccccc12 | 86.5% |
| COc1cc(-c2ccc(=O)[nH]n2)ccc1OC(F)F | 94.7% |
| CC(=O)N[C@H]1C(O[C@@H]2O[C@H](C[C@@H](O)[C@H]3O[C@@H](N4CCC(=O)NC4=O)[C@H](O)[C@@H]3O)[C@H](O)[C@H](O)[C@H]2NC(=O)/C=C/CCCCCCCCCCC(C)C)OC(CO)[C@@H](O)[C@@H]1O (stereo partly specified) | 52.8% |
| COc1ccc(CCN(C)CCCN2CCc3cc(OC)c(OC)cc3CC2=O)cc1OC | 97.1% |
| Clc1ccc2ncnc(NCc3ccc4c(c3)OCO4)c2c1 | 83.1% |
| COc1ccc(CCN2CCC(Nc3nc4ccccc4n3Cc3ccc(F)cc3)CC2)cc1 | 16.6% (active) |
| CCC(C)CCCCC(=O)N[C@@H](CCN)C(=O)N[C@H](C(=O)N[C@@H](CCN)C(=O)N[C@H]1CCNC(=O)C([C@@H](C)O)NC(=O)[C@@H](CCN)NC(=O)[C@H](CCN)NC(=O)[C@H](CC(C)C)NC(=O)[C@@H](CC(C)C)NC(=O)[C@H](CCN)NC1=O)[C@@H](C)O (stereo partly specified) | 96% |
| C=CC1(C)CC(=O)C2(O)C(C)(O1)C(OC(C)=O)C(O)C1C(C)(C)CCC(O)C12C (stereo unspecified) | 85.5% |
| C=CCc1ccc(O)c(-c2cc(CC=C)ccc2O)c1 | 98.7% |
| COc1cc2c(c(OC)c1OC)-c1ccc(OC)c(=O)cc1[C@@H](NC(C)=O)CC2 | 32.5% |
| CO[C@@H]1[C@@H](OC(N)=O)[C@@H](O)[C@H](Oc2ccc3c(O)c(NC(=O)c4ccc(O)c(CC=C(C)C)c4)c(=O)oc3c2C)OC1(C)C | 88% |
| COc1ccc2cc1Oc1ccc(cc1)C[C@H]1c3c(cc4c(c3Oc3cc5c(cc3OC)CCN(C)[C@@H]5C2)OCO4)CCN1C | 37.8% |
| COc1ccc2c3c1O[C@H]1C[C@@H](O)C=C[C@@]31CCN(C)C2 | 91.7% |
| CCCC[C@@H](C=O)NC(=O)[C@H](CC(C)C)NC(=O)[C@H](CC(C)C)NC(C)=O | 15.1% (active) |

| SMILES | viability |
| --- | --- |
| CO/N=C(\C(=O)N[C@@H]1C(=O)N2C(C(=O)O)=C(COC(C)=O)CS[C@H]12)c1csc(N)n1 | 89.4% |
| C=C(CCC12O[C@H](C(=O)O)[C@@](O)(C(=O)O)[C@](C(=O)O)(O1)[C@H](OC(=O)/C=C/[C@@H](C)C[C@@H](C)CC)[C@H]2O)[C@@H](OC(C)=O)[C@H](C)Cc1ccccc1 | 98.3% |
| C[C@@H]1CC[C@]2(C(=O)O)CC[C@]3(C)C(=CCC4[C@@]5(C)C[C@@H](O)[C@H](O)[C@@](C)(CO)C5[C@H](O)C[C@]43C)C2[C@H]1C (stereo partly specified) | 84.7% |
| COc1cc(CNC(=O)CCCC/C=C/C(C)C)ccc1O | 99.3% |
| COc1ccc(CC(N)C(=O)N[C@H]2[C@@H](O)[C@H](n3cnc4c(N(C)C)ncnc43)O[C@@H]2CO)cc1 (stereo partly specified) | 5.97% (active) |
| COc1cccc2c1C(=O)c1c(O)c3c(c(O)c1C2=O)C[C@@](O)(C(=O)CO)C[C@@H]3OC1C[C@@H](N)[C@H](O)[C@H](C)O1 (stereo partly specified) | 27.7% |
| O=c1c(O)c(-c2ccc(O)c(O)c2)oc2cc(O)cc(O)c12 | 72.4% |
| CCCCCCCCCCCCCCCC(=O)OCC(O)C1OC(=O)C(O)=C1O (stereo unspecified) | 101% |
| Cc1cc2c(C(C)C)c(O)c(O)c(C=O)c2c(O)c1-c1c(C)cc2c(C(C)C)c(O)c(O)c(C=O)c2c1O | 13% (active) |
| O=C(c1ccc(F)cc1)C1CCN(CCn2c(=O)[nH]c3ccccc3c2=O)CC1 | 94.8% |
| COc1ccc2cc3[n+](cc2c1OC)CCc1cc2c(cc1-3)OCO2 | 82.9% |
| O=C(c1ccc(OCCN2CCCCC2)cc1)c1c(-c2ccc(O)cc2)sc2cc(O)ccc12 | 61.1% |
| COc1ccc2c(c1)c(CC(=O)O)c(C)n2C(=O)c1ccc(Cl)cc1 | 105% |
| C[C@H](CS)C(=O)N1CCC[C@H]1C(=O)O | 93.9% |
| C[C@H]1c2cccc(O)c2C(O)=C2C(=O)[C@]3(O)C(O)=C(C(N)=O)C(=O)[C@@H](N(C)C)[C@@H]3[C@@H](O)[C@@H]21 | 90.5% |
